From PubChem BioAssay AID504734 (The Scripps Research Institute Molecular Screening Center, 2011)
Among all 340,000 compounds or so, about 730 (0.21%) were called active.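 How the source made its calls: active means inhibition above the mean over all tested compounds plus 3 SD (cut at about 21% in these data); inactive means the rest.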 The list comes from a sample in which actives are over-represented; it also holds similar structures and randomly drawn compounds.

The molecules below were run against Toll-like receptor 9 (Homo sapiens) + Myeloid differentiation primary response protein MyD88 (Homo sapiens) (UniProt Q9NR96+Q99836) (assay: disruptors of TLR9 binding to MyD88 – cell-based, CHO, BLA complementation, fluorescence, primary screen (AID 504734;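 further: 0% = DMSO only wells and 100% = clavulanate BLA inhibitor control wells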)). Settings: CHO BLA complementation TLR9-MyD88, CCF4 FRET ratio; at 4.98 µM; hits give high values.
Toll-like receptor 9 (Homo sapiens) + Myeloid differentiation primary response protein MyD88 (Homo sapiens), sequence (Q99836 whole entry, looked up): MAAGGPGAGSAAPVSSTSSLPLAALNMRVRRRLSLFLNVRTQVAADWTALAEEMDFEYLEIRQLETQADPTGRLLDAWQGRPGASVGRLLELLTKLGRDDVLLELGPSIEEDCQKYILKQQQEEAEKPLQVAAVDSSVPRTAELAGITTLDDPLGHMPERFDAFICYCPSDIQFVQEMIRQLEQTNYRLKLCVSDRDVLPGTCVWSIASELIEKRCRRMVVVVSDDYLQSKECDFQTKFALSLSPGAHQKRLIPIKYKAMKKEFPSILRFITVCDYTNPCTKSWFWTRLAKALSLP
Toll-like receptor 9 (Homo sapiens) + Myeloid differentiation primary response protein MyD88 (Homo sapiens), sequence (Q9NR96 whole entry, looked up): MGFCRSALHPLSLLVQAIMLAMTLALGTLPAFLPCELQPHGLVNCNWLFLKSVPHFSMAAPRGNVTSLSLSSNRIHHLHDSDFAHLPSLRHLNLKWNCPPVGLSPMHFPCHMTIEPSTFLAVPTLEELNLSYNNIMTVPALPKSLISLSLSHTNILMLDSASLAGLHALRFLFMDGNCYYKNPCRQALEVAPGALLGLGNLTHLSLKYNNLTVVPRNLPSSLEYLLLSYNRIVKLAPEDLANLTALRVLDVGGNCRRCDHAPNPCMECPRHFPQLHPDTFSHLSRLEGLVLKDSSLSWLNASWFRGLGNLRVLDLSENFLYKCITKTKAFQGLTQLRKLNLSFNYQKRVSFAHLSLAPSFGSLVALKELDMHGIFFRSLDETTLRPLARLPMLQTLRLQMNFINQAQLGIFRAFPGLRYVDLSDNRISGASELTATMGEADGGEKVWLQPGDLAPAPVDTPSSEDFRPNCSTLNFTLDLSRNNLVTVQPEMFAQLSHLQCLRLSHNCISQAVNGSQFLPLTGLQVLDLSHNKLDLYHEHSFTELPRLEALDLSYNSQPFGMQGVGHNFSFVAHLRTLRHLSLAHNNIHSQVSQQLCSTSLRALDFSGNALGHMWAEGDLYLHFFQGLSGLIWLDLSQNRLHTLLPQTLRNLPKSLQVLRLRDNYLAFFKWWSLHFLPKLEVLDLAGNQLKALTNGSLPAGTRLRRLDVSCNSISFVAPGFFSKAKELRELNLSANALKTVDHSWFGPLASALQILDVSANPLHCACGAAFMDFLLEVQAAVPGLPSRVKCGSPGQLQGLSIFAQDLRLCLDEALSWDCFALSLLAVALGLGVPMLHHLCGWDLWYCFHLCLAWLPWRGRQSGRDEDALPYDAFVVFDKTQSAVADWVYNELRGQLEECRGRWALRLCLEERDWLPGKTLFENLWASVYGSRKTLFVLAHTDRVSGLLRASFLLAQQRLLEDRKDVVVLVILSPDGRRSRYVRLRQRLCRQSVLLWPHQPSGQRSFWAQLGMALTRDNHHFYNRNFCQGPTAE

inhibition, inactive:
Nc1nnc(SCC(=O)Nc2ccc3nc(SCC(=O)Nc4ccccc4)sc3c2)s1 0.67%, CCc1ccccc1NC(=O)CN1CCN(C(=O)c2cc(C3CC3)nn2-c2ccccc2)CC1 -43.9%, O=C(O)/C=C/c1ccc(S(=O)(=O)N2CCCCCC2)cc1 -16.4%, N#CCCN(C(=S)Nc1ccc(Cl)c(Cl)c1)C1CCCCC1 11.8%, CC1C(=O)N(Cc2cn(Cc3ccco3)nn2)CCS(=O)(=O)N1Cc1ccc(-c2cccc(CO)c2)cc1 (stereo unspecified) -1.07%, CC1CN(Cc2ccccc2)C(=S)NC1=O (stereo unspecified) -6.13%, Cc1nc2ccccc2nc1CC(O)(c1ccccc1)c1ccccc1 2.03%, Cn1nc(N)c2ncc(C(Cl)(Cl)Cl)nc21 -17.4%, COCOCCn1cc(CN2CCS(=O)(=O)N(Cc3ccc(-c4ccc(OC)cc4)cc3)C(CC(C)C)C2=O)nn1 (stereo unspecified) -1.5%, CCN(C(=O)Nc1cccc2ccccc12)c1ccccc1 -15.1%, Nc1cc(=O)c2[nH]cnc2[nH]1 2.53%, Cc1nc2cc(NC(=O)Nc3cccc(F)c3)ccc2n1C 4.9%, Cc1cc(C)cc(NC(=O)CCN2C(=O)c3ccccc3C2=O)c1 -4.31%, Clc1ccc2c(c1)C1=C(C(c3ccncc3)O2)C(c2ccc(Br)cc2)n2ncnc2N1 (stereo unspecified) -8.31%, CSc1ncccc1C(=O)N1CCCC(Nc2ccc(F)c(F)c2)C1 (stereo unspecified) -7.83%, COc1ccc(NC(=O)CSc2nnnn2-c2cccc(OC)c2)cc1 13.5%, CCC1NC(=O)c2cccnc2-n2c1nc1ccc(C)cc1c2=O (stereo unspecified) 8.64%, COc1cccc(C=CC(=O)C=CC=Cc2ccccc2)c1 -5.47%, CNC(=S)NNC(=O)c1sccc1OCc1ccccc1 -6.12%, Cc1cc(Nc2ccc(C)c(C)c2)n2ncnc2n1 -6.42%, O=[N+]([O-])c1ccc(N=NNc2ccc([N+](=O)[O-])cc2)cc1 -10.5%, Cc1cc(Cl)ccc1C(=O)C1CCCN(C(=O)c2ccc3c(c2)OCO3)C1 (stereo unspecified) -4.99%, Cc1cc(C)nc(SCc2cn3c(C)cc(C)nc3n2)n1 -17%, COc1cc(/C=C2\CCCc3c2nc2ccccc2c3C(=O)O)cc(Cl)c1O -7.09%, CC1(c2cccc(Br)c2)NC(=O)N(CC(=O)NCCC2=CCCCC2)C1=O (stereo unspecified) 3.69%, CN1OC[C@@H]2CN[C@H](c3ccc(-c4ccccc4)cc3)C[C@@H]21 8.78%, Cc1cc2cc3n(c2nn1)N=C(Cl)CC3 -2.59%, C[C@H](CO)N1C[C@H](C)[C@@H](CN(C)C(=O)c2cnccn2)Oc2ncc(Br)cc2C1=O -6.82%, Cc1nnc(SC(C)C(=O)c2c[nH]c3ccccc23)n1C1CC1 (stereo unspecified) -9.37%, Cc1ccccc1C#CC1=CC(=O)CC(C)(C)C1 4.4%, Cc1ccc2cccc([N+](=O)[O-])c2n1 4.24%

inhibition, active:
O=C(CNC(=O)OCc1ccccc1)Oc1cc2oc(=O)cc(-c3ccccc3)c2cc1Cl 27.3%, COc1cc(C(=O)N2C(=O)c3cccc(N)c3C2=O)cc(OC)c1OC 20.9%, O=C(CCN1C(=O)c2ccccc2C1=O)NNC(=O)c1ccc(Cl)cc1Cl 29.1%, O=C1C(Cl)=C(Oc2ccccc2)C(=O)c2ccccc21 56.9%, CCOc1ccc(C2=CC(c3ccccc3)n3ncnc3N2)cc1 (stereo unspecified) 33.7%
